# HePTP inhibitor: inhibitors of human HePTP phosphatase, primary screen, biochemical, absorbance, leukemia target. recombinant HePTP phosphatase activity, OD absorbance. inhibition, % at 20 µM. 0.64% of 110,000 active. AID 521, 2006; in the data active means inhibition above about 50%;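 further: plate controls were vehicle for no effect and reference inhibitor for full effect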
# Target sequence (P35236 whole entry, looked up): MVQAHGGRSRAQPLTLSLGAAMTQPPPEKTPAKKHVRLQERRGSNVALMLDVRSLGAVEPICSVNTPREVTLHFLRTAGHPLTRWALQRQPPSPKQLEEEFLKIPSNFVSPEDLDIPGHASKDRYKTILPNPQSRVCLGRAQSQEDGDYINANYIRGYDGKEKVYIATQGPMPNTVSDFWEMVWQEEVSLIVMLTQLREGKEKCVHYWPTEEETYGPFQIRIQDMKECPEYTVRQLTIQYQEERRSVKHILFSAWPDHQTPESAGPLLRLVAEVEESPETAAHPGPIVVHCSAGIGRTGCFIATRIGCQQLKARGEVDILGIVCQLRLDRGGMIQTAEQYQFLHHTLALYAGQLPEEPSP
# ERa coact inh: ERα–SRC-1 coactivator interaction inhibitors, primary screen, biochemical, TR-FRET, ERα LBD, estradiol-bound; Estrogen receptor (Homo sapiens), P03372; TR-FRET ER-alpha LBD / SRC-1 peptide; inhibition, % at 25.6 µM; 1.7% of 86,000 active; in the data active means inhibition above about 50%;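 further: 0% = receptor plus peptide control and 100% = peptide only without receptor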
# ERb SRC1 inh: inhibitors of ERβ-SRC1 coactivator interaction, primary screen, biochemical, TR-FRET, ERβ LBD, SRC-1 peptide | inhibition, % at 25.6 µM | 1.3% of 86,000 active | TR-FRET ER-beta LBD / SRC1-Cy5 peptide binding; receptor agonist-loaded with 1 µM estradiol | AID 633, 2007;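 active means compounds whose percent inhibition of the receptor-coactivator binding signal exceeds about 50% in the single-dose screen, limit read from the data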;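 further: 0% = receptor plus peptide wells without compound and 100% = peptide-only wells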
# Candida biofilm: clotrimazole potentiators killing Candida biofilms, primary screen, with clotrimazole, Alamar Blue; C. albicans biofilm + clotrimazole; 0.14% of 85,000 active; inhibition, % at 6 µM; AID 834, 2007;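 active means inhibition above 20%; inactive means inhibition below 20%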;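 further: preformed 24 hr biofilms exposed to compound for 48 hr; 0% = biofilm without compound and 100% = blank killed by clotrimazole plus chlorhexidine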
# ERa coact pot: enhancers of ERα–SRC-1 coactivator binding, primary screen, biochemical, TR-FRET, ERα LBD, low estradiol. AID 639, 2007. coactivator binding (% of control), % at 25.6 µM. 1.3% of 86,000 active. TR-FRET ERalpha-LBD/SRC-Cy5 coactivator binding, 2 h; 100 = basal binding, no effect; in the data active means activity above about 200%;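 further: binding measured in presence of low estradiol as agonist stimulus; 0% = peptide alone without receptor and 100% = receptor with peptide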
# Smad3 FoxH1 inh: Smad3/FoxH1 peptide binding inhibitors, primary screen, biochemical, TR-FRET; Mothers against decapentaplegic homolog 3 (Homo sapiens), P84022; TR-FRET Smad3/Dy647-FoxH1 peptide binding, europium anti-His; inhibition, % at 25 µM; 0.29% of 88,000 active;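 active means compounds that reduce the energy-transfer binding signal between the protein and its labelled peptide by more than half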;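 further: 0% = Smad3 plus labelled peptide maximal FRET and 100% = peptide-only background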
# Numbers without * were called inactive; nt = no result given; [ ] = another dose, or the depositor's remark. The list is not random: actives were taken first. Their share in the collection is about 2.9%.
SMILES,HePTP inhibitor,ERa coact inh,ERb SRC1 inh,Candida biofilm,ERa coact pot,Smad3 FoxH1 inh
COc1ccc(CNC(=O)c2cc3c(=O)n4ccccc4nc3n(Cc3ccco3)c2=N)cc1,-4.4,91.4*[fluorescence artefact?],57.3*[fluorescence artefact?],4.8,35.6,7.3
COC(=O)c1ccc(/C=N/N=C2\C(=O)Nc3ccccc32)cc1,-10.2,nt,nt,nt,nt,nt
CCOc1ccc(C(=O)Nc2ccc(I)cc2Cl)cc1,-4.3,nt,nt,nt,nt,nt
CCC(Nc1ccc(Br)cc1)C(=O)N/N=C/c1ccc(Cl)cc1Cl (stereo not drawn),8.1,nt,nt,nt,nt,nt
COc1ccc(-c2nc3cc(NC(=O)c4ccc5c(c4)OCO5)ccc3o2)cc1,18.2,39.8,43.5,-3.4,412.2*[fluorescence artefact?],-5.7
NC(=O)c1oc2ccccc2c1NC(=O)c1ccccc1,nt,-2.8,-9.3,8.8,106.8,1.8
CCOC(=O)COc1ccccc1/C=C1\C(=O)NC(=O)N(c2ccc(Cl)cc2)C1=O,-1.8,nt,nt,nt,nt,nt
CCc1nc2oc3cc(OC)ccc3c(=O)c2c(=O)n1Cc1ccco1,0.6,37.3,58.6*,7.3,78.2,3.3
Cc1ccccc1OCCOc1ccccc1/C=N/n1cnnc1,6.5,nt,nt,nt,nt,nt
O=[N+]([O-])c1ccccc1N=Nc1c(O)[nH]c2ccc(S(=O)(=O)O)cc12,nt,nt,nt,nt,nt,62.6*
COc1ccc(Cc2nnc(SCC(=O)c3ccc(OC)cc3)o2)cc1,9.5,-7.4,-10.6,1.5,111.8,2.8
COc1ccc(-c2nn(C)c(=O)c3ccccc23)cc1NC(=O)COc1ccc(C)cc1,nt,11.0,16.4,6.2,487.2*[fluorescence artefact?],-6.4
CC(NC(=O)CN(Cc1ccccc1)S(=O)(=O)c1ccccc1)c1ccccc1 (stereo not drawn),9.5,nt,nt,nt,nt,nt
CCOC(=O)c1sc(NC(=O)c2c(C)nn(Cc3ccccc3)c2C)cc1C,-2.6,6.2,-2.8,5.2,201.9*,3.1
COc1ccc(C(=O)Nc2nc(-c3ccc(Br)s3)cs2)c(OC)c1,8.5,nt,nt,nt,nt,nt
N#Cc1c(N)nc(SCc2ccccc2)c(C#N)c1-c1cccs1,1.1,nt,nt,nt,nt,nt
COc1ccccc1N(CC(=O)NC(C)c1ccccc1)S(=O)(=O)c1ccccc1 (stereo not drawn),1.7,nt,nt,nt,nt,nt
N=C1[C@H](O)[C@]2(I)c3ccccc3N3C(=N)[C@H](O)[C@@H]4c5ccccc5N1[C@@H]4[C@@H]32,nt,nt,nt,nt,nt,57.1*
Cc1oc(-c2ccccc2)nc1C(=O)Nc1nccs1,12.5,52.3*[fluorescence artefact?],37.0,0.7,90.5,2.2
O=C(CC(c1ccccc1)c1ccccc1)Nc1ccccc1Br,9.3,nt,nt,nt,nt,nt
Cc1n[nH]c(C)c1CCc1nc2c3ccccc3nc(SCC(=O)Nc3ccccc3F)n2n1,nt,72.6*[fluorescence artefact?],58.7*[fluorescence artefact?],-1.5,181.0,7.2
COc1cccc(C(=O)N2CCN(c3ncccn3)CC2)c1,1.5,-1.6,-0.8,7.5,110.2,-4.7
COc1ccccc1N/C(N)=N/c1nc(CSc2ccc(C)cc2)cc(=O)[nH]1,14.1,48.2,30.4,-5.2,257.9*[fluorescence artefact?],-4.0
CCOC(=O)c1cc(-c2ccc(C=C3C(=O)N(C)C(=O)N(C)C3=O)o2)ccc1Cl,-8.7,nt,nt,nt,nt,nt
Cc1ccc(/C=N/NS(=O)(=O)c2ccc(Cl)cc2)cc1,3.6,nt,nt,nt,nt,nt
SMILES,HePTP inhibitor,ERa coact inh,ERb SRC1 inh,Candida biofilm,ERa coact pot,Smad3 FoxH1 inh
Nc1ccc(-n2c(N)c(C(=O)NCc3ccc4c(c3)OCO4)c3nc4ccccc4nc32)cc1,1.5,79.5*[fluorescence artefact?],33.4,4.1,14.6,4.0
O=C(NCc1ccco1)c1cccn2c(=O)c3cc4ccccc4cc3nc12,nt,61.4*[fluorescence artefact?],48.4,-5.0,137.8,4.9
CCOC(=O)c1c(C)[nH]c(C(=O)COC(=O)c2ccc(N3CCCC3=O)cc2)c1C,-4.6,51.3*[fluorescence artefact?],34.5,-1.9,217.5*[fluorescence artefact?],-127.1
CCCCOc1ccc(C(=O)NCc2ccccn2)cc1,5.3,-36.5,-15.4,2.0,622.7*[fluorescence artefact?],9.7
CC(C1CC1)N(Cc1ccccc1)C(=O)c1ccc(F)cc1 (stereo not drawn),-11.8,nt,nt,nt,nt,nt
COc1ccc2cc(C#N)c(N3CCN(Cc4nnnn4CCC(C)C)CC3)nc2c1,6.5,4.6,16.9,7.7,108.1,-4.2
COc1ccc(CNC(=O)c2cnn3c(C(F)(F)F)cc(-c4ccccc4)nc23)cc1,-7.1,nt,nt,nt,nt,nt
